{"source": "PubChem BioAssay (EPA / NIEHS)", "note": "Several values for one entry are separate records, joined by “and”; a condition that tells them apart may be missing. Identical values can stand only once. A structure can be active in one record and inactive in another. Activity calls are given as the source filed them. Rule for the calls: active = hit-call score of the fitted dose curve at least 0.9, where 1 is the maximum; inactive = score below 0.9."}
{"experiment": "ATG_AP_2_CIS: Attagene CIS-FACTORIAL HepG2 Assay for human Activator Protein 2 (AP-2) (AID 2282932)", "conditions": "HepG2 AP-2 cis-reporter, Attagene transcription factor profiling; actives raise or lower the signal", "how_it_was_run": "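Assay in transfected HepG2 with promoter-regulated reporters, 24 h incubation after dosing. Signal is reporter mRNA fluorescence (RT-PCR, capillary electrophoresis), analysed for both increases and decreases relative to DMSO controls.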"}
{"smiles": "COc1cccc(C=O)c1", "outcome": "inactive"}
{"smiles": "COc1ccc(OC)c(C=O)c1", "outcome": "inactive"}
{"smiles": "COc1cc2c(cc1OC)[C@@]13CCN4CC5=CCO[C@H]6CC(=O)N2[C@H]1[C@H]6[C@H]5C[C@H]43", "outcome": "inactive"}
{"smiles": "ClC1=C(Cl)[C@]2(Cl)[C@@H]3[C@@H](Cl)[C@@H](Cl)C[C@@H]3[C@@]1(Cl)C2(Cl)Cl", "outcome": "inactive"}
{"smiles": "CC(C)(C)c1cc(O)ccc1O", "outcome": "inactive"}
{"smiles": "O=C(O)C(F)(F)C(F)(F)C(F)(F)C(F)(F)C(F)(F)C(F)(F)F", "outcome": "inactive"}
{"smiles": "CC(C)(OO)c1ccccc1", "outcome": "inactive"}
{"smiles": "CCOP(=S)(OCC)Oc1ccc(S(C)=O)cc1", "note": "(stereo unspecified)", "outcome": "inactive"}
{"smiles": "C[C@]12CCC(=O)C[C@@H]1CC[C@@H]1[C@@H]2CC[C@]2(C)[C@@H](O)CC[C@@H]12", "outcome": "inactive"}
{"smiles": "CC(C)(C)CC(C)(C)c1ccc(O)cc1", "outcome": "inactive"}
{"smiles": "CN(C)N=O", "outcome": "inactive"}
{"smiles": "CCN1CCC2(CC1)COc1cc3c(cc12)N(C(=O)c1ccc(-c2ccc(-c4nnc(C)o4)cc2C)cc1)CC3", "outcome": "inactive"}
{"smiles": "ClCC(Cl)CCl", "outcome": "inactive"}
{"smiles": "O=C1C2(Cl)C3(Cl)C4(Cl)C(Cl)(Cl)C5(Cl)C3(Cl)C1(Cl)C5(Cl)C24Cl", "note": "(stereo unspecified)", "AC50": "18.4 µM (active)", "outcome": "inactive"}
{"smiles": "[O-][Cl+2]([O-])O", "outcome": "inactive"}
{"smiles": "O=C/C=C/c1ccccc1", "outcome": "inactive"}
{"smiles": "CCC(C)c1cccc(C(C)CC)c1O", "note": "(stereo unspecified)", "outcome": "inactive"}
{"smiles": "CC(C)(c1ccc(OCC2CO2)cc1)c1ccc(OCC2CO2)cc1", "note": "(stereo unspecified)", "outcome": "inactive"}
{"smiles": "COP(=S)(OC)Oc1cc(Cl)c(Cl)cc1Cl", "outcome": "inactive"}
{"smiles": "O=C(c1ccccc1)C(Cl)Cl", "outcome": "inactive"}
{"smiles": "c1ccc(N=NNc2ccccc2)cc1", "outcome": "inactive"}
{"smiles": "CC(C#N)CCC#N", "note": "(stereo unspecified)", "outcome": "inactive"}
{"smiles": "C(=NC1CCCCC1)=NC1CCCCC1", "outcome": "inactive"}
{"smiles": "O=c1[nH]c(=O)[nH]c(=O)[nH]1", "outcome": "inactive"}
{"smiles": "Cl/C=C/Cl", "outcome": "inactive"}
{"smiles": "Cc1ccc(N)cc1Cl", "outcome": "inactive"}
{"smiles": "C[C@]12CC[C@H](O)CC1=CC[C@@H]1[C@@H]2CC[C@]2(C)C(=O)CC[C@@H]12", "outcome": "inactive"}
{"smiles": "CCSC(C)CC1CC(=O)C(C(CC)=NOC/C=C/Cl)=C(O)C1", "note": "(stereo unspecified)", "outcome": "inactive"}
{"smiles": "CC(C)c1cccc(C(C)C)c1O", "outcome": "inactive"}
{"smiles": "CC(C)c1ccc(CO)cc1", "outcome": "inactive"}
{"smiles": "CC1(C)Cc2cccc(O)c2O1", "outcome": "inactive"}
{"smiles": "CCOP(=O)(CN(CCO)CCO)OCC", "outcome": "inactive"}
{"smiles": "N#Cc1ccccn1", "outcome": "inactive"}
{"smiles": "COc1ccccc1OC", "outcome": "inactive"}
{"smiles": "Oc1cccc2cccnc12", "outcome": "inactive"}
{"experiment": "ATG_BRE_CIS: Attagene CIS-FACTORIAL HepG2 Assay for human Bone Morphogenetic Protein (BMP) Response Element (BRE) (AID 2282933)", "conditions": "HepG2 BMP response element reporter, Attagene transcription factor profiling; actives raise or lower the signal", "how_it_was_run": "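After a 24 h chemical treatment, transiently transfected HepG2 cells were lysed for RNA; reporter transcripts were quantified by fluorescent RT-PCR and capillary electrophoresis, normalised to DMSO.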"}
{"smiles": "COc1cccc(C=O)c1", "outcome": "inactive"}
{"smiles": "COc1ccc(OC)c(C=O)c1", "outcome": "inactive"}
{"smiles": "COc1cc2c(cc1OC)[C@@]13CCN4CC5=CCO[C@H]6CC(=O)N2[C@H]1[C@H]6[C@H]5C[C@H]43", "outcome": "inactive"}
{"smiles": "ClC1=C(Cl)[C@]2(Cl)[C@@H]3[C@@H](Cl)[C@@H](Cl)C[C@@H]3[C@@]1(Cl)C2(Cl)Cl", "outcome": "inactive"}
{"smiles": "CC(C)(C)c1cc(O)ccc1O", "AC50": "19.8 µM (active)"}
{"smiles": "O=C(O)C(F)(F)C(F)(F)C(F)(F)C(F)(F)C(F)(F)C(F)(F)F", "outcome": "inactive"}
{"smiles": "CC(C)(OO)c1ccccc1", "outcome": "inactive"}
{"smiles": "CCOP(=S)(OCC)Oc1ccc(S(C)=O)cc1", "note": "(stereo unspecified)", "outcome": "inactive"}
{"smiles": "C[C@]12CCC(=O)C[C@@H]1CC[C@@H]1[C@@H]2CC[C@]2(C)[C@@H](O)CC[C@@H]12", "AC50": "65.4 µM (active) and 87 µM (active)", "outcome": "inactive"}
{"smiles": "CC(C)(C)CC(C)(C)c1ccc(O)cc1", "outcome": "inactive"}
{"smiles": "CN(C)N=O", "outcome": "inactive"}
{"smiles": "CCN1CCC2(CC1)COc1cc3c(cc12)N(C(=O)c1ccc(-c2ccc(-c4nnc(C)o4)cc2C)cc1)CC3", "outcome": "inactive"}
{"smiles": "ClCC(Cl)CCl", "outcome": "inactive"}
{"smiles": "O=C1C2(Cl)C3(Cl)C4(Cl)C(Cl)(Cl)C5(Cl)C3(Cl)C1(Cl)C5(Cl)C24Cl", "note": "(stereo unspecified)", "outcome": "inactive"}
{"smiles": "[O-][Cl+2]([O-])O", "outcome": "inactive"}
{"smiles": "O=C/C=C/c1ccccc1", "outcome": "inactive"}
{"smiles": "CCC(C)c1cccc(C(C)CC)c1O", "note": "(stereo unspecified)", "outcome": "inactive"}
{"smiles": "CC(C)(c1ccc(OCC2CO2)cc1)c1ccc(OCC2CO2)cc1", "note": "(stereo unspecified)", "outcome": "inactive"}
{"smiles": "COP(=S)(OC)Oc1cc(Cl)c(Cl)cc1Cl", "AC50": "64.5 µM (active)"}
{"smiles": "O=C(c1ccccc1)C(Cl)Cl", "outcome": "inactive"}
{"smiles": "C[C@@H]1C[C@@H]([C@H](O)CC2CC(=O)NC(=O)C2)C(=O)[C@@H](C)C1", "AC50": "16.6 µM (active) and 5.79 µM (active) and 22.8 µM (active)", "outcome": "inactive"}
{"smiles": "c1ccc(N=NNc2ccccc2)cc1", "AC50": "123 µM (active)"}
{"smiles": "CC(C#N)CCC#N", "note": "(stereo unspecified)", "outcome": "inactive"}
{"smiles": "C(=NC1CCCCC1)=NC1CCCCC1", "AC50": "2.69 µM (active)"}
{"smiles": "O=c1[nH]c(=O)[nH]c(=O)[nH]1", "outcome": "inactive"}
{"smiles": "Cl/C=C/Cl", "outcome": "inactive"}
{"smiles": "Cc1ccc(N)cc1Cl", "outcome": "inactive"}
{"smiles": "C[C@]12CC[C@H](O)CC1=CC[C@@H]1[C@@H]2CC[C@]2(C)C(=O)CC[C@@H]12", "outcome": "inactive"}
{"smiles": "CCCCCCCCc1ccc(O)cc1", "outcome": "inactive"}
{"smiles": "CCSC(C)CC1CC(=O)C(C(CC)=NOC/C=C/Cl)=C(O)C1", "note": "(stereo unspecified)", "outcome": "inactive"}
{"smiles": "O=C(O)C(F)(F)C(F)(F)C(F)(F)C(F)(F)C(F)(F)C(F)(F)C(F)(F)C(F)(F)C(F)(F)C(F)(F)F", "outcome": "inactive"}
{"smiles": "CC(C)c1cccc(C(C)C)c1O", "outcome": "inactive"}
{"smiles": "CC(C)c1ccc(CO)cc1", "outcome": "inactive"}
{"smiles": "CC1(C)Cc2cccc(O)c2O1", "outcome": "inactive"}
{"smiles": "CCOP(=O)(CN(CCO)CCO)OCC", "outcome": "inactive"}
{"smiles": "N#Cc1ccccn1", "outcome": "inactive"}
{"smiles": "COc1ccccc1OC", "outcome": "inactive"}
{"smiles": "Oc1cccc2cccnc12", "outcome": "inactive"}
